# Reference: PubChem BioAssay (EPA / NIEHS)
# Records with an inconclusive call do not appear. Calls of active or inactive are those of the source. Rule for the calls, unless noted: active = hit-call score of the fitted dose curve at least 0.9, where 1 is the maximum; inactive = score below 0.9.
# Columns and labels:
# [1] = read-out: NAD(P)H dehydrogenase [quinone] 1 (NQO1), NQO1 (gene 1728); assay: LTEA_HepaRG_NQO1: Life Technologies and Expression Analysis (LTEA) Assay for NAD(P)H dehydrogenase [quinone] 1 (NQO1) using HepaRG (AID 2283526); conditions: mRNA level, 48 h; actives raise or lower the signal
# Method in brief: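 Differentiated human HepaRG cells in serum-free induction medium, dosed in duplicate for 48 h at 8 half-log concentrations up to 100 uM in 0.5% DMSO. NQO1 mRNA by qRT-PCR normalized to ACTB, GAPDH, POLR2A; bidirectional fit versus DMSO baseline.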
# [2] = read-out: Nuclear factor erythroid 2-related factor 2 (Homo sapiens) (UniProt Q16236); assay: LTEA_HepaRG_NFE2L2: Life Technologies and Expression Analysis (LTEA) Assay for Nuclear factor erythroid 2-related factor 2 (NFE2L2) Transcription Factor using HepaRG (AID 2283527); conditions: mRNA level, 48 h; actives raise or lower the signal;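 for outcome: TaqMan qRT-PCR transcript level normalised to ACTB GAPDH and POLR2A housekeeping genes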
# Method in brief: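 Differentiated human HepaRG cells, serum-free induction medium, exposed 48 h in duplicate to eight half-log concentrations up to 100 uM in 0.5% DMSO. NFE2L2 mRNA by Fluidigm TaqMan qRT-PCR, normalised to ACTB, GAPDH, POLR2A; bidirectional change versus DMSO.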
# [3] = read-out: succinate dehydrogenase complex iron sulfur subunit B (SDHB), SDHB (gene 6390); assay: LTEA_HepaRG_SDHB: Life Technologies and Expression Analysis (LTEA) Assay for succinate dehydrogenase complex iron sulfur subunit B (SDHB) using HepaRG (AID 2283528); conditions: mRNA level, 48 h; actives raise or lower the signal
# Method in brief: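 Readout is SDHB transcript level by qRT-PCR, normalised to three housekeeping genes and fitted bidirectionally against 0.5% DMSO vehicle. Human HepaRG cells were treated for 48 h at up to 100 uM.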
# [4] = read-out: solute carrier (SLCO1B1), SLCO1B1 (gene 10599); assay: LTEA_HepaRG_SLCO1B1: Life Technologies and Expression Analysis (LTEA) Assay for solute carrier (SLCO1B1) using HepaRG (AID 2283530); conditions: mRNA level, 48 h; actives raise or lower the signal
# Method in brief: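 SLCO1B1 transcript read by qRT-PCR (Fluidigm arrays), normalized to three housekeeping genes, after 48 h chemical exposure of HepaRG cells; bidirectional concentration-response fitting versus 0.5% DMSO baseline. Eight-point half-log series, maximum 100 uM.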
# [5] = read-out: sulfotransferase 2A1 (SULT2A1), SULT2A1 (gene 6822); assay: LTEA_HepaRG_SULT2A1: Life Technologies and Expression Analysis (LTEA) Assay for sulfotransferase 2A1 (SULT2A1) using HepaRG (AID 2283531); conditions: mRNA level, 48 h; actives raise or lower the signal
# Method in brief: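 HepaRG, 48 h chemical exposure, 8-pt half-log curve from 100 uM in 0.5% DMSO, duplicates. Readout: TaqMan qRT-PCR of SULT2A1 mRNA, housekeeping-normalized. Bidirectional fit vs DMSO baseline.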
# [6] = read-out: Transforming Growth Factor (TGFA), TGFA (gene 7039); assay: LTEA_HepaRG_TGFA: Life Technologies and Expression Analysis (LTEA) Assay for Transforming Growth Factor (TGFA) using HepaRG (AID 2283532); conditions: mRNA level, 48 h; actives raise or lower the signal
# Method in brief: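 Differentiated HepaRG cells exposed 48 hours in serum-free induction medium, 0.5% DMSO vehicle, 8-point half-log series from 100 uM, in duplicate. TGFA mRNA by TaqMan qRT-PCR, normalised to ACTB, GAPDH, POLR2A; bidirectional fit versus DMSO.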
# [7] = read-out: Transforming Growth Factor (TGFB1), TGFB1 (gene 7040); assay: LTEA_HepaRG_TGFB1: Life Technologies and Expression Analysis (LTEA) Assay for Transforming Growth Factor (TGFB1) Transporter using HepaRG (AID 2283533); conditions: mRNA level, 48 h; actives raise or lower the signal
# Method in brief: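 qRT-PCR readout of TGFB1 transcript in HepaRG lysates, normalized to three housekeeping genes; gain or loss of signal fitted relative to 0.5% DMSO vehicle. Exposure: 48 h, 8-point curve from 100 uM, duplicate wells.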
# TIMP1, TIMP1 (gene 7076) = assay: LTEA_HepaRG_TIMP1: Life Technologies and Expression Analysis (LTEA) Assay for TIMP1 using HepaRG (AID 2283534); conditions: mRNA level, 48 h; actives raise or lower the signal;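 for outcome: TaqMan qRT-PCR signal normalized to ACTB GAPDH and POLR2A housekeeping genes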
# Method in brief: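 HepaRG, 48 h exposure, 8-pt half-log series from 100 uM in 0.5% DMSO, duplicates; TIMP1 transcript by Fluidigm qRT-PCR, housekeeping-normalized; bidirectional curve fit vs DMSO baseline.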
# [8] = read-out: Tumor necrosis factor receptor 1 (TNFRSF1A), TNFRSF1A (gene 7132); assay: LTEA_HepaRG_TNFRSF1A: Life Technologies and Expression Analysis (LTEA) Assay for Tumor necrosis factor receptor 1 (TNFRSF1A) using HepaRG (AID 2283535); conditions: mRNA level, 48 h; actives raise or lower the signal
# Method in brief: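 HepaRG, 48 h plating then 48 h chemical exposure, serum-free induction media; 8-pt CRC from 100 uM, half-log, 0.5% DMSO vehicle, duplicates. Readout: TaqMan qRT-PCR (Fluidigm), housekeeping-gene normalized; bidirectional fit vs DMSO.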
# [9] = read-out: Thyroid Hormone Responsive (THRSP), THRSP (gene 7069); assay: LTEA_HepaRG_THRSP: Life Technologies and Expression Analysis (LTEA) Assay for Thyroid Hormone Responsive (THRSP) using HepaRG (AID 2283536); conditions: mRNA level, 48 h; actives raise or lower the signal
# Method in brief: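 Differentiated HepaRG cells treated 48 h in serum-free induction medium with 8 half-log concentrations up to 100 uM (0.5% DMSO), duplicates. THRSP mRNA by TaqMan qRT-PCR normalised to ACTB, GAPDH, POLR2A; bidirectional fit versus DMSO.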
# [10] = read-out: UDP glucuronosyltransferase (UGT1A1), UGT1A1 (gene 54658); assay: LTEA_HepaRG_UGT1A1: Life Technologies and Expression Analysis (LTEA) Assay for UDP glucuronosyltransferase (UGT1A1) using HepaRG (AID 2283538); conditions: mRNA level, 48 h; actives raise or lower the signal
# Method in brief: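 HepaRG cells, 0.5% DMSO vehicle, 48 h exposure in serum-free induction medium to 8-point half-log series topping at 100 uM, in duplicate. UGT1A1 mRNA by Fluidigm qRT-PCR, normalized to ACTB/GAPDH/POLR2A; bidirectional fit versus DMSO.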
# [11] = read-out: UDP glucuronosyltransferase (UGT1A6), UGT1A6 (gene 54578); assay: LTEA_HepaRG_UGT1A6: Life Technologies and Expression Analysis (LTEA) Assay for UDP glucuronosyltransferase (UGT1A6) using HepaRG (AID 2283539); conditions: mRNA level, 48 h; actives raise or lower the signal
# Method in brief: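 qRT-PCR readout of UGT1A6 mRNA (normalized to ACTB/GAPDH/POLR2A) in differentiated HepaRG cells after 48 h chemical exposure; 8 concentrations, top 100 uM, half-log steps, 0.5% DMSO. Bidirectional curve fit relative to DMSO baseline.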
# [12] = read-out: X-box binding protein 1 (XBP1), XBP1 (gene 7494); assay: LTEA_HepaRG_XBP1: Life Technologies and Expression Analysis (LTEA) Assay for X-box binding protein 1 (XBP1) using HepaRG (AID 2283540); conditions: mRNA level, 48 h; actives raise or lower the signal
# Method in brief: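 HepaRG, 48 h exposure, 8-pt half-log CRC top 100 uM, 0.5% DMSO vehicle, duplicates. Readout: TaqMan qRT-PCR of XBP1 mRNA, housekeeping-normalised (ACTB/GAPDH/POLR2A); bidirectional fit vs DMSO baseline.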
# [13] = LTEA_HepaRG_LDH_cytotoxicity: Cytotoxicity Assessment in the Life Technologies and Expression Analysis (LTEA) Assay (AID 2283563; active = hit-call score of the fitted dose curve at least 0.9, where 1 is the maximum;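 for AC50: LDH activity released into spent culture medium as a marker of cell death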)
# Method in brief: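 HepaRG (human liver line), 48 h exposure, 8-pt half-log series from 100 uM, 0.5% DMSO vehicle, duplicates. Read-out: LDH in spent medium. Positive-direction fit vs DMSO baseline.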
# [14] = ATG_XTT_Cytotoxicity: Cytotoxicity Assessment in the Attagene TRANS-FACTORIAL HepG2 Assay (AID 2283584; active = hit-call score of the fitted dose curve at least 0.9, where 1 is the maximum)
# Method in brief: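 XTT readout of cell number in transfected HepG2 cells, 24 h post-dosing; DMSO serves as negative control and baseline, with activity taken as loss of viability signal.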
# [15] = read-out: Cellular tumor antigen p53 (Homo sapiens) (UniProt P04637); assay: LTEA_HepaRG_TP53: Life Technologies and Expression Analysis (LTEA) Assay for Tumor Protein P53 (TP53) using HepaRG (AID 2283537); conditions: mRNA level, 48 h; actives raise or lower the signal
# Method in brief: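 Read-out is TP53 transcript level by microfluidic qRT-PCR, normalised to three housekeeping genes and fitted bidirectionally against DMSO. Human HepaRG cells received compounds for 48 h, highest concentration 100 uM.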
# [16] = TOX21_p53_BLA_p2_viability: Viability Assessment in the Tox21 HCT-116 p53 Agonism Beta-lactamase Assay, Phase 2 (AID 2283591; active = hit-call score of the fitted dose curve at least 0.9, where 1 is the maximum;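 note: compound exposure lasted 16 h at 37 °C; actives lower the ATP signal meaning cytotoxicity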)
# Method in brief: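 HCT116 p53-bla cells, 4000/well, dosed after 5 h plating (217-fold dilution of DMSO stocks) and incubated 16 h at 37C. Viability taken as cellular ATP by CellTiter-Glo luminescence after 30 min RT; signal loss marks cytotoxicity.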
# [17] = TOX21_p53_BLA_p3_viability: Viability Assessment in the Tox21 HCT-116 p53 Agonism Beta-lactamase Assay, Phase 3 (AID 2283593; active = hit-call score of the fitted dose curve at least 0.9, where 1 is the maximum;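 note: cells exposed to compound for 16 h before reading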)
# Method in brief: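 HCT116 cells, 4000/well, dosed 5 h after plating by pin transfer (217-fold dilution from DMSO stock) and incubated 16 h at 37C, 5% CO2. Viability read as ATP luminescence with CellTiter-Glo after 30 min at room temperature.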
# [18] = target: Cellular tumor antigen p53 (Homo sapiens) (UniProt P04637); assay: TOX21_p53_BLA_p2_ratio: Tox21 HCT-116 p53 Agonism Beta-lactamase Assay, Ratio, Phase 2 (AID 2283592; active = hit-call score of the fitted dose curve at least 0.9, where 1 is the maximum)
# Method in brief: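 In this cell-based reporter format, HCT116 cells were dosed with chemicals delivered from DMSO by 217-fold dilution and incubated 16 h at 37C. Emission at 460 and 530 nm after 2 h CCF4-AM loading provided the ratio, fitted upward versus DMSO.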
# Sequence of Nuclear factor erythroid 2-related factor 2 (Homo sapiens) (Q16236 whole entry, looked up): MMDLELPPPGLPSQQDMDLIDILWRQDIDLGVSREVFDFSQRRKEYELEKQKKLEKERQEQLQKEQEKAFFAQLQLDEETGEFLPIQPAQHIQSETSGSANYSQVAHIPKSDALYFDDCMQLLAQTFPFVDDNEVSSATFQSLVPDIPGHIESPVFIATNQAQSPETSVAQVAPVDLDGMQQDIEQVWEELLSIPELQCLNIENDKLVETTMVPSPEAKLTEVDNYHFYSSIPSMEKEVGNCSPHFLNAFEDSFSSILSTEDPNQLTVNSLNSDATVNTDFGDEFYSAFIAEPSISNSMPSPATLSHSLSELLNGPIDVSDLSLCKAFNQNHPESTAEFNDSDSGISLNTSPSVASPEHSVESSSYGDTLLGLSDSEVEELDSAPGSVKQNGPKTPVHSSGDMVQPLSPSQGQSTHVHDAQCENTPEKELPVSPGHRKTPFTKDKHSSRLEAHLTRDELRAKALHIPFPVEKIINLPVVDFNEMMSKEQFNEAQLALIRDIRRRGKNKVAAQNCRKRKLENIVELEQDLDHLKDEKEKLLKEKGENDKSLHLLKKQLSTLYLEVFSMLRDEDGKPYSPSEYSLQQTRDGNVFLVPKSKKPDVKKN
# Sequence of Cellular tumor antigen p53 (Homo sapiens) (P04637 whole entry, looked up): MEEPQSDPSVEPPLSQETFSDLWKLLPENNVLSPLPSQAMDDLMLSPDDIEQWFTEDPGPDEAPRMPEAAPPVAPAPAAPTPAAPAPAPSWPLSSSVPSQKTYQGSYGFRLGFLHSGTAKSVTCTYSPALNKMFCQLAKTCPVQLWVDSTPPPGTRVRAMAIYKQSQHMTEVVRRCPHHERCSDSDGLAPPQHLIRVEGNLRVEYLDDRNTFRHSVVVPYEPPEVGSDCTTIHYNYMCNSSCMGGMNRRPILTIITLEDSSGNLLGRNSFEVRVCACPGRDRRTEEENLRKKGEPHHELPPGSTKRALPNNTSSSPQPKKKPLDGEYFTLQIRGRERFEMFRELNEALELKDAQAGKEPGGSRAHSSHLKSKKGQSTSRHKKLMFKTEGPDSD
smiles,measurement,setting,value
OCCOCCO,outcome,[1],inactive
same,outcome,[2],inactive
same,outcome,[3],inactive
same,outcome,[4],inactive
same,outcome,[5],inactive
same,outcome,[6],inactive
same,outcome,[7],inactive
same,outcome,"TIMP1, TIMP1 (gene 7076)",inactive
same,outcome,[8],inactive
same,outcome,[9],inactive
same,outcome,[10],inactive
same,outcome,[11],inactive
same,outcome,[12],inactive
same,outcome,[13],inactive
same,outcome,[14],inactive
CCCCOC(=O)c1ccccc1C(=O)OCc1ccccc1,outcome,[1],inactive
same,outcome,[2],inactive
same,outcome,[3],inactive
same,outcome,[4],inactive
same,outcome,[5],inactive
same,outcome,[6],inactive
same,outcome,[7],inactive
same,outcome,"TIMP1, TIMP1 (gene 7076)",inactive
same,outcome,[8],inactive
same,outcome,[9],inactive
same,outcome,[15],inactive
same,outcome,[10],inactive
same,outcome,[11],inactive
same,outcome,[12],inactive
same,outcome,[13],inactive
same,outcome,[14],inactive
same,outcome,[16],inactive
same,outcome,[17],inactive
CN(C)[C@@H]1C(=O)C(C(N)=O)=C(O)[C@@]2(O)C(=O)C3=C(O)c4c(O)cccc4[C@@](C)(O)[C@H]3C[C@@H]12,outcome,[1],inactive
same,outcome,[2],inactive
same,outcome,[3],inactive
same,outcome,[4],inactive
same,outcome,[5],inactive
same,outcome,[6],inactive
same,outcome,[7],inactive
same,outcome,"TIMP1, TIMP1 (gene 7076)",inactive
same,outcome,[8],inactive
same,outcome,[9],inactive
same,outcome,[15],inactive
same,outcome,[10],inactive
same,outcome,[11],inactive
same,outcome,[12],inactive
same,outcome,[13],inactive
same,outcome,[16],inactive
same,outcome,[18],inactive
COP(=S)(OC)SCN1C(=O)c2ccccc2C1=O,outcome,[1],inactive
same,outcome,[2],inactive
same,outcome,[3],inactive
same,outcome,[4],inactive
same,outcome,[5],inactive
same,outcome,[6],inactive
same,outcome,[7],inactive
same,outcome,"TIMP1, TIMP1 (gene 7076)",inactive
same,outcome,[8],inactive
same,outcome,[9],inactive
same,outcome,[15],inactive
same,outcome,[10],inactive
same,outcome,[11],inactive
same,outcome,[12],inactive
same,outcome,[13],inactive
same,outcome,[16],inactive
c1ccc2c(c1)oc1ccccc12,outcome,[1],inactive
same,outcome,[2],inactive
same,outcome,[3],inactive
same,outcome,[4],inactive
same,outcome,[5],inactive
same,outcome,[6],inactive
same,outcome,[7],inactive
same,outcome,"TIMP1, TIMP1 (gene 7076)",inactive
same,outcome,[9],inactive
same,outcome,[15],inactive
same,outcome,[10],inactive
same,outcome,[11],inactive
same,outcome,[12],inactive
same,outcome,[13],inactive
same,outcome,[16],inactive
same,outcome,[17],inactive
O=C(N[C@H](c1ccccc1)[C@@H]1CN2CCC1CC2)c1c(Cl)ccc(C(F)(F)F)c1Cl,outcome,[1],inactive
same,AC50,[2],71.5 µM (active)
same,outcome,[3],inactive
same,AC50,[4],73.9 µM (active)
same,AC50,[5],73.2 µM (active)
same,AC50,[6],46.2 µM (active)
same,AC50,[7],46.2 µM (active)
same,AC50,"TIMP1, TIMP1 (gene 7076)",64.9 µM (active)
same,AC50,[8],73.9 µM (active)
same,outcome,[9],inactive
same,outcome,[15],inactive
same,AC50,[10],63.8 µM (active)
same,AC50,[11],68.2 µM (active)
same,AC50,[12],73.9 µM (active)
same,AC50,[13],51.9 µM (active)
same,outcome,[16],inactive
CC(C)(C)OOC(C)(C)CCC(C)(C)OOC(C)(C)C,outcome,[1],inactive
same,outcome,[3],inactive
same,outcome,[4],inactive
same,outcome,[5],inactive
same,outcome,[6],inactive
same,outcome,[7],inactive
same,outcome,"TIMP1, TIMP1 (gene 7076)",inactive
same,outcome,[8],inactive
same,outcome,[9],inactive
same,outcome,[15],inactive
same,outcome,[10],inactive
same,outcome,[11],inactive
same,outcome,[12],inactive
same,outcome,[13],inactive
same,outcome,[14],inactive
same,outcome,[16],inactive
same,outcome,[18],inactive
